Experimental data reported in PubChem BioAssay (NCATS).
Records with an inconclusive call do not appear. Entries that show only a call come without a potency. Unmarked numbers belong to inactive results. Activity calls are given as the source filed them. The call rests on the fitted dose curve; in most records, active means well fitted curve in the direction sought with a large enough effect; inconclusive means small, poorly fitted or top-dose-only effect, or another doubt; inactive means no such curve, though single readings can be large; an effect the other way counts as inactive or inconclusive.

Legend:
[1] = target: Rap guanine nucleotide exchange factor 3 (Homo sapiens) (UniProt O95398); assay: Confirmatory qHTS for agonist of cAMP-regulated guanine nucleotide exchange factor 3 (EPAC1) (AID 1645881);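 further: EPAC1 catalysed release of BODIPY-GDP from Rap1B seen as fluorescence loss; nearly all actives have a fitted effect of over 75% in size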
Chain of Rap guanine nucleotide exchange factor 3 (Homo sapiens) (O95398 whole entry, looked up): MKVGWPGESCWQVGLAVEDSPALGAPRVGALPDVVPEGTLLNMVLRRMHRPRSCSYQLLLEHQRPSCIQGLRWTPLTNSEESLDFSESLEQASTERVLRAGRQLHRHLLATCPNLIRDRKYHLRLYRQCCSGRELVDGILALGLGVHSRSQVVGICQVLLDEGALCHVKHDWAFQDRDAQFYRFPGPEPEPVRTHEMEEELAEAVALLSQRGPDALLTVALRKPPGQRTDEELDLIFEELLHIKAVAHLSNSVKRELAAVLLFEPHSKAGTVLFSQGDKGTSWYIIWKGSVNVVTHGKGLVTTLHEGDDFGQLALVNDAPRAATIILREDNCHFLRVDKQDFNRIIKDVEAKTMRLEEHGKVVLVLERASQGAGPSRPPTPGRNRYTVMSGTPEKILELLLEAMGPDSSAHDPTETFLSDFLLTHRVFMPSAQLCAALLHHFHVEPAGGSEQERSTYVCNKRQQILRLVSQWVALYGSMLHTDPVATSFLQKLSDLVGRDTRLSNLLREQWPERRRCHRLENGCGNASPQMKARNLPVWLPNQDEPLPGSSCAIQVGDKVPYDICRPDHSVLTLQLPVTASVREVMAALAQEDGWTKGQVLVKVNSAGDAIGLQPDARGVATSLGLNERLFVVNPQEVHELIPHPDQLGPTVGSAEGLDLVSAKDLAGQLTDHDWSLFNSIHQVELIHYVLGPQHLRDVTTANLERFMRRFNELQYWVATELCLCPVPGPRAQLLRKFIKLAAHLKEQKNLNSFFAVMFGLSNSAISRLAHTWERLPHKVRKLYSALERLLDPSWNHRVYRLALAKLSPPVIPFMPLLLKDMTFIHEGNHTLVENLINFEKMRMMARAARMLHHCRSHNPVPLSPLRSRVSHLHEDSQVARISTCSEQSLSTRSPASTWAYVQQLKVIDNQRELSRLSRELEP

[2] = target: Rap guanine nucleotide exchange factor 4 (Homo sapiens) (UniProt Q8WZA2); assay: Confirmatory qHTS for agonist of cAMP-regulated guanine nucleotide exchange factor 4 (EPAC2) (AID 1645884);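 further: nucleotide exchange releases bodipy-GDP from Rap1 and this lowers its fluorescence; nearly all actives have a fitted effect of over 65% in size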
Chain of Rap guanine nucleotide exchange factor 4 (Homo sapiens) (Q8WZA2 whole entry, looked up): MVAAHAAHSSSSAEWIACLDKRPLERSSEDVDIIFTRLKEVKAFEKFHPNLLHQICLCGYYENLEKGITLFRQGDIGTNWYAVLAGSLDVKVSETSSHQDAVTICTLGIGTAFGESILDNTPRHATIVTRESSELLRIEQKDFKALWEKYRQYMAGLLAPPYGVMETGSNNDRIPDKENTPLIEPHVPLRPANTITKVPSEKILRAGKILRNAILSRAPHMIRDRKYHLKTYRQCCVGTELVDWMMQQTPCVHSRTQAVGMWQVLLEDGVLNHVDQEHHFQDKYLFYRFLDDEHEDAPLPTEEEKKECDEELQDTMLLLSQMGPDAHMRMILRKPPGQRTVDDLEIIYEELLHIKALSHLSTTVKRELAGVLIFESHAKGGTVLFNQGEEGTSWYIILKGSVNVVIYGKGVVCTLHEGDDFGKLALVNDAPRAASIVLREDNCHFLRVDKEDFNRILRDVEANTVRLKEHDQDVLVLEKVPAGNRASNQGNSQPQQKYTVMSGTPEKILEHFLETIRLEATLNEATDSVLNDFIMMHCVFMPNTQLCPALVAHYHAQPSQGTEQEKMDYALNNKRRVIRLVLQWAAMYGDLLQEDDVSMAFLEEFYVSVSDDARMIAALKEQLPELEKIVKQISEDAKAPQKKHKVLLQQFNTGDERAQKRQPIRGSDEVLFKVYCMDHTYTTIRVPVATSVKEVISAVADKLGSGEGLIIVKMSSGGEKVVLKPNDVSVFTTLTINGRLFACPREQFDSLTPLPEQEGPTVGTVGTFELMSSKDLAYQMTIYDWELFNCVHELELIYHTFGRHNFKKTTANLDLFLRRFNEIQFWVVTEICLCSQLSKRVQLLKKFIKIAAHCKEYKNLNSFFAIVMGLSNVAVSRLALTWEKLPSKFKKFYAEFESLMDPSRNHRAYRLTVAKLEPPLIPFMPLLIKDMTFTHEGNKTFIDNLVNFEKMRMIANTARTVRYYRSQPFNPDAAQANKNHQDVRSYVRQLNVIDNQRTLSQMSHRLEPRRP

[3] = target: Rap guanine nucleotide exchange factor 4 (Homo sapiens) (UniProt Q8WZA2); assay: Confirmatory qHTS for antagonist of cAMP-regulated guanine nucleotide exchange factor 4 (EPAC2) (AID 1645885); further: nearly all actives have a fitted effect of over 25% in size; further: potency means the concentration at half of the fitted maximal effect
[4] = target: Rap guanine nucleotide exchange factor 3 (Homo sapiens) (UniProt O95398); assay: Counterscreen qHTS for antagonist of cAMP-regulated guanine nucleotide exchange factor 3 (EPAC1) (AID 1645888);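 further: fluorescence loss as bound BODIPY-GDP is released from Rap1B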
Summary of the method: (§1)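 Rap1B–BODIPY-GDP (250 nM) with 50 uM GDP; compounds pin-transferred to 9.74 nM–152 uM final (activator) or from 7.32 nM upwards (inhibitor). Fluorescence Ex/Em 480/540 nm read at 5 and 30 min, then after adding cAMP or buffer, at room temperature.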

[5] = target: Rap guanine nucleotide exchange factor 3 (Homo sapiens) (UniProt O95398); assay: Counterscreen qHTS for agonist of cAMP-regulated guanine nucleotide exchange factor 3 (EPAC1) (AID 1645889); further: nearly all actives have a fitted effect of over 40% in size
Summary of the method: as §1

CN(CC(=O)Nc1ccccc1C(F)(F)F)C(=O)c1cc(-c2cccs2)nn1-c1ccccc1 was tested, and the Potency [1] was “inactive”, the Potency [2] was “inactive” and the Potency [3] was “inactive”. The Potency [4] was “inactive” and the Potency [5] was “inactive”.

For Cc1c(C(=O)N2CCN(c3ncccn3)CC2)oc2c(Cl)cccc12, the Potency [1] was “inactive”, the Potency [2] was “inactive” and the Potency [3] was “inactive”. For the same molecule, the Potency [4] was “inactive” and the Potency [5] was “inactive”.

For CC1(C(=O)NS(=O)(=O)c2ccc(Cl)cc2)CCN1C(=O)C1(c2ccccc2)CCCC1 (stereo not given), the Potency [1] was “inactive”, the Potency [2] was “inactive” and the Potency [3] was “inactive”. For the same molecule, the Potency [4] was “inactive” and the Potency [5] was “inactive”.

In the case of COc1cc(/C=N/NC(=O)c2ccccc2O)ccc1OCC(=O)Nc1ccccc1, the Potency [1] is reported as “inactive”, the activation [2] is reported as -7.34% [at 17.1 µM, percent relative to cAMP agonist control] and the Potency [3] is reported as “inactive”. It also gave an activity change, negative = inhibition [4] of 0.781% [at 30.8 µM] and an activation [5] of 13.4% [at 30.8 µM].

In the case of COc1ccc(C2=NN(c3ccccc3)C(c3cn(CCC(=O)O)nc3-c3ccccc3)C2)cc1 (stereo not given), the Potency [1] is reported as “inactive”, the Potency [2] is reported as “inactive” and the Potency [3] is reported as “inactive”. The Potency [4] was “inactive” and the Potency [5] was “inactive”.

O=C(/C=C/c1ccco1)NC(=S)Nc1cccc(-c2nc3ccccc3o2)c1 was tested, and the Potency [1] was “inactive”, the activation [2] was -2.07% [at 17.1 µM, percent relative to cAMP agonist control] and the Potency [3] was “inactive”. It also gave an activity change, negative = inhibition [4] of -12.8% [at 30.8 µM] and an activation [5] of 10.2% [at 30.8 µM].

COc1cc(/C=C2/SC(=S)N(c3c(C)n(C)n(-c4ccccc4)c3=O)C2=O)ccc1O was tested, and the Potency [1] was “inactive”, the activation [2] was 9.4% [at 17.1 µM, percent relative to cAMP agonist control] and the Potency [3] was “inactive”. For the same molecule, the activity change, negative = inhibition [4] was -24.4% [at 30.8 µM] and the activation [5] was 11.7% [at 30.8 µM].

In the case of N#C/C(=C\C1=C(N2CCOCC2)C(=C/c2cccc([N+](=O)[O-])c2)/CC1)C(=O)Nc1ccccc1F, the Potency [1] is reported as “inactive”, the Potency [2] is reported as “inactive” and the Potency [3] is reported as “inactive”. For the same molecule, the Potency [4] was “inactive” and the Potency [5] was “inactive”.

For CCCn1nc([N+](=O)[O-])c(C(C#N)c2nc3ccccc3o2)c(Cl)c1=O (stereo not given), the Potency [1] was “inactive”, the Potency [2] was “inactive” and the Potency [3] was 37.9 µM (active). For the same molecule, the Potency [4] was “inactive” and the Potency [5] was “inactive”.

O=C(Nc1cccnc1)c1c(O)c2cccc3c2n(c1=O)CC3 was tested, and the Potency [1] was “inactive”, the activation [2] was 9.2% [at 17.1 µM, percent relative to cAMP agonist control] and the Potency [3] was “inactive”. The activity change, negative = inhibition [4] was -2.81% [at 30.8 µM] and the activation [5] was 22.3% [at 30.8 µM].

O=[N+]([O-])c1cc2c(cc1CN1CCN(CCOCCO)CC1)OCO2 was tested, and the Potency [1] was “inactive”, the Potency [2] was “inactive” and the Potency [3] was “inactive”. The Potency [4] was “inactive” and the Potency [5] was “inactive”.

For CC1C(=O)N(Cc2cn(Cc3ccco3)nn2)CCS(=O)(=O)N1Cc1ccc(-c2cccnc2)cc1 (stereo not given), the Potency [1] was “inactive”, the activation [2] was -1.85% [at 17.1 µM, percent relative to cAMP agonist control] and the Potency [3] was “inactive”. For the same molecule, the activity change, negative = inhibition [4] was 0.588% [at 30.8 µM] and the activation [5] was 21.5% [at 30.8 µM].

In the case of CCC(=O)N(CCC1(c2ccccc2OC)CCOC(C(C)C)C1)Cc1ccco1 (stereo not given), the Potency [1] is reported as “inactive”, the activation [2] is reported as -0.808% [at 17.1 µM, percent relative to cAMP agonist control] and the Potency [3] is reported as “inactive”. For the same molecule, the activity change, negative = inhibition [4] was -14.7% [at 30.8 µM] and the activation [5] was 10.9% [at 30.8 µM].

With O=C(Nc1c2c(nc3ccccc13)CCCC2)c1ccccc1F the Potency [1] was “inactive”, the activation [2] was -3.93% [at 17.1 µM, percent relative to cAMP agonist control] and the Potency [3] was “inactive”. For the same molecule, the activity change, negative = inhibition [4] was -18.6% [at 30.8 µM] and the activation [5] was 12.9% [at 30.8 µM].

O=C(/C=C/c1ccc(Br)o1)NCc1ccccc1 was tested, and the Potency [1] was “inactive”, the activation [2] was -1.62% [at 17.1 µM, percent relative to cAMP agonist control] and the Potency [3] was “inactive”. The activity change, negative = inhibition [4] was 13% [at 30.8 µM] and the activation [5] was 21.3% [at 30.8 µM].

In the case of CCOC(=O)c1c(C)[nH]c(C(=O)OCC(=O)Nc2sccc2C(N)=O)c1C, the Potency [1] is reported as “inactive”, the Potency [2] is reported as “inactive” and the Potency [3] is reported as “inactive”. The Potency [4] was “inactive” and the Potency [5] was “inactive”.

In the case of O=C(O)c1ccccc1NC(c1ccccc1)c1ccc(Cl)cc1 (stereo not given), the Potency [1] is reported as “inactive”, the Potency [2] is reported as “inactive” and the Potency [3] is reported as “inactive”. The Potency [4] was “inactive” and the Potency [5] was “inactive”.

In the case of COc1ccc(-c2nc3ccccc3n2CCC(C)C)cc1OC, the Potency [1] is reported as “inactive”, the Potency [2] is reported as “inactive” and the Potency [3] is reported as “inactive”. For the same molecule, the Potency [4] was “inactive” and the Potency [5] was “inactive”.

For CC(=O)NS(=O)(=O)c1ccc(Nc2ccc([N+](=O)[O-])c3nonc23)cc1, the Potency [1] was “inactive”, the activation [2] was 14.6% [at 17.1 µM, percent relative to cAMP agonist control] and the Potency [3] was “inactive”. It also gave an activity change, negative = inhibition [4] of -18.4% [at 30.8 µM] and an activation [5] of 1.5% [at 30.8 µM].

For O=S(=O)(NCCC1=CCCCC1)c1ccc(OC(F)(F)F)cc1, the Potency [1] was “inactive”, the activation [2] was -1.46% [at 17.1 µM, percent relative to cAMP agonist control] and the Potency [3] was “inactive”. For the same molecule, the activity change, negative = inhibition [4] was -5.33% [at 30.8 µM] and the activation [5] was 3.2% [at 30.8 µM].
